ATXN2 expr inh: reduces ATXN2 reporter expression in HEK-293 cells; HEK-293 ATXN2-luciferase reporter, luminescence, 24 h; Potency, µM (titrated, usually from 57 µM), hits mostly inhibitors; 0.72% of 360,000 active; AID 1745845; also: nearly all actives have a fitted effect of over 55% in size
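ATXN2-luciferase reporter cells (luciferase flanked by upstream and downstream ATXN2 gene portions) were treated 24 h at 37 °C with compounds at up to 57 uM. SteadyGlo luminescence gave expression; GF-AFC fluorescence gave viability.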
S2 tox: viability counter-screen for ATXN expression inhibitors; S2 cells (HEK-293 line with an ATXN2-luciferase reporter) viability, CellTiter-Fluor protease fluorescence, 24 h; Potency, µM (doses to about 56.7 µM), actives largely listed as cytotoxic; 0.49% of 400,000 active; also: nearly all actives have a fitted effect of over 40% in size
HT1080NT lethal: kills 2HG-producing HT-1080-NT fibrosarcoma cells; Potency, µM (series often up to 46.1 µM), usual class: cytotoxic; 1.6% of 360,000 active; HT-1080-NT fibrosarcoma viability, CellTiter-Glo ATP luminescence, 48 h;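 also: NT is the 2HG producing partner of a matched IDH1 knockdown line; nearly all actives have a fitted effect of over 55% in size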
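Toxicity toward the 2HG-producing NT line was scored as %Activity, normalised to DMSO and no-cell wells, from CellTiter-Glo luminescence after 48 hours' treatment.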
HepG2 tox: HepG2 cytotoxicity, counter-screen for TGF-b inhibitors. Potency, µM (titrated, usually from 46.1 µM), hits mostly cytotoxic. HepG2 CAGA-GFP viability, ATP luminescence, 18 h. 0.76% of 410,000 active. AID 588856
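CellTiter-Glo luminescence gave cytotoxicity after 18 hours at 37 degrees C. The cells were HepG2 CAGA-GFP in 1% FBS DMEM, stimulated with 500 pg/mL TGF-beta after compound addition. %Activity was normalised to no-cell wells (complete cell-killing) and DMSO (no toxicity), and curves were fitted and classified.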
HT1080 IDH1KD tx: toxicity to HT-1080 IDH1 knockdown cells (counter line); Potency, µM (top dose mostly 46.1 µM), hits mostly cytotoxic; AID 686971; HT-1080 IDH1 knockdown viability, ATP luminescence, 48 h; 2% of 360,000 active
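HT-1080-IDH1KD cells (IDH1 knocked down), 750/well in RPMI with 5% FBS, treated with compound 48 h at 37 degrees C. Viability by CellTiter-Glo luminescence, normalised to DMSO and no-cell wells; concentration-response curves classed.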
TGFb SMAD3 inh: blocks TGF-b signaling | Potency, µM (doses to about 46.1 µM), actives largely listed as inhibitors | 1.2% of 410,000 active | HepG2 CAGA-GFP TGF-b/SMAD3 reporter, GFP fluorescence, 18 h; TGF-beta stimulated, 500 pg/mL final; also: nearly all actives have a fitted effect of over 65% in size
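Per well, imaged GFP fluorescence of HEPG2 CAGA-GFP cells gives the signal; cells get compound, then TGF-beta (500 pg/mL final), 18 h at 37 degrees C; %Activity versus -TGF-beta and +DMSO controls.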
A number is an active result; . = inactive; ? = inconclusive; / = no result given. Shown are actives, neighbours in structure and some others; about 3.9% of the full set was active somewhere. Calls follow the shape of the dose curve; as a rule, active = well fitted curve in the direction sought with a large enough effect; inconclusive = small, poorly fitted or top-dose-only effect, or another doubt; inactive = no such curve, though single readings can be large; an effect the other way counts as inactive or inconclusive.

SMILES	ATXN2 expr inh	S2 tox	HT1080NT lethal	HepG2 tox	HT1080 IDH1KD tx	TGFb SMAD3 inh
CCOc1ccc(N(CC)S(=O)(=O)N2CCCC(C(=O)Nc3cc(Cl)ccc3C)C2)cc1 (configuration not stated)	/	/	/	.	/	.
CCc1nc(Sc2nnnn2-c2ccccc2)c2c3c(sc2n1)CCCC3	.	?	.	.	.	.
Cc1ccccc1-c1nc(CN2CCC(C(=O)NC(C)C)CC2)c(C)o1	.	.	/	.	/	.
Cc1cccc(OCCCn2c(CCNC(=O)C3CCCCC3)nc3ccccc32)c1	/	/	/	.	/	22.4µM
COc1ccccc1Nc1nnc(SCC2CCCCO2)s1 (configuration not stated)	.	.	16µM	.	15µM	.
Cc1cccnc1C(NC(=O)C1CCN(CCCc2ccccc2)CC1)c1ccc(Cl)cc1 (configuration not stated)	?	?	26µM	11µM	?	?
CCc1ccc2occ(CC(=O)Nc3c(C(=O)Nc4ccc(Cl)cc4)oc4ccccc34)c2c1	.	?	/	.	/	.
CCOC(=O)c1scc(-c2ccccc2)c1S(=O)(=O)Nc1ccc(N(C)C)cc1	.	?	/	.	/	?
CCOC(=O)c1cc(S(=O)(=O)N2CCN(c3ccc(F)cc3)CC2)[nH]n1	.	.	/	.	/	.
COc1cc(F)ccc1-c1cc(C(=O)Nc2ccc(C)c(NS(C)(=O)=O)c2)[nH]n1	.	.	.	.	.	?
COCC(=O)Nc1cc(C(=O)N2CCCC2c2nccs2)c2c(c1)nc(-c1ccncc1)n2C (configuration not stated)	/	.	/	/	/	/
O=C1/C(=C\c2cc(Br)cc(Br)c2O)SC(=S)N1Cc1ccccc1	?	?	.	.	.	?
C=CS(=O)(=O)c1ccc(Oc2ccc(S(=O)(=O)C=C)cc2)cc1	8.91µM	5.01µM	.	3.16µM	?	.
C(=NN1CCCCCC1)c1ccc2ccccc2n1	?	.	6.5µM	.	?	.
CCn1cc(CN2CCCC(C(=O)c3ccc(-c4ccccc4)cc3)C2)cn1 (configuration not stated)	?	?	?	.	23.1µM	.
Cc1ccc(S(=O)(=O)N2CCCCC2CCNC(=O)C(=O)NCc2ccco2)cc1 (configuration not stated)	.	.	?	.	13µM	.
COc1cc(OC)c(OC)cc1/C=C1\CC(C)C/C(=C\c2cc(OC)c(OC)cc2OC)C1=O (configuration not stated)	13µM	?	?	11µM	?	?
CC1(C)CC(N=Cc2c(O)n(Cc3ccc4c(c3)OCO4)c(=O)c3ccccc23)CC(C)(C)N1	?	/	18µM	.	7.3µM	.
O=C1C(=O)N(CCS(=O)(=O)c2ccccc2)c2ccc(Cl)cc21	.	.	?	.	?	22µM
CCN(CC)CCSc1c(C(C)C)cnc2c1c(=O)n(C)c(=O)n2C	/	/	/	.	/	.
CN(CCOc1cccc2ccccc12)Cc1ccccc1	.	.	.	.	.	.
COc1ccccc1-c1cc(NC(C)=O)c2ncc(-c3cccc(C(F)(F)F)c3)n2c1	.	?	?	16µM	?	?
CC(C)OP(=O)(OC(C)C)C(NC(=O)c1ccc(Br)cc1)c1ccccc1 (configuration not stated)	.	.	20µM	.	?	.
CCc1ccc(NC(=O)CSc2nc3n[nH]c(C)c3c(=N)n2-c2cccc(OC)c2)cc1	.	.	?	.	11µM	.
CCOc1ccccc1-c1noc(CSc2nnc(-c3ccncc3)n2-c2ccc(F)cc2)n1	.	.	/	.	/	.
SMILES	ATXN2 expr inh	S2 tox	HT1080NT lethal	HepG2 tox	HT1080 IDH1KD tx	TGFb SMAD3 inh
COc1ccc(-c2csc(NC(=O)CSc3nnc(Nc4ccccc4C)s3)n2)cc1	.	?	21µM	.	21µM	.
CCN(CC)S(=O)(=O)c1ccc2c(c1)c(=O)c(C(=O)NCc1ccccc1Cl)cn2C	.	.	/	5.62µM	/	.
O=C(/C(=C\c1ccccc1)c1nc2ccccc2[nH]1)c1ccc(Cl)cc1	?	/	3.7µM	.	3.3µM	?
C=CCC[C@H](Cc1ccc(F)cc1)C(=O)OC[C@@H](Cc1c[nH]c2ccccc12)NC(=O)[C@@H](CC=C)CC(=O)N[C@H](CO)Cc1ccccc1	.	?	.	.	.	.
c1ccc2c(-c3nc4ccccc4[nH]3)cccc2c1	/	?	?	.	18µM	.
O=C(C=Cc1ccccc1)CC(c1ccccc1)N1CCOCC1 (configuration not stated)	?	/	4.1µM	13µM	?	?
O=C(NCCc1nc2ccccc2n1CCCOc1ccc(Cl)cc1)C1CCCCC1	/	/	/	.	/	17.8µM
CN(Cc1nccs1)C(=O)c1cc(COc2cccc3cnccc23)on1	/	?	23.1µM	.	9.2µM	.
Cc1nc2c(-c3ccc(F)cc3)c(C)nn2c(C)c1CCC(=O)NCc1cccc(Cl)c1	.	.	/	.	/	.
COCCNc1nc(NCc2ccccc2OC)c2sccc2n1	?	?	?	.	?	.

Screens (PubChem BioAssay)
